Source: PubChem BioAssay (National Center for Advancing Translational Sciences (NCATS))
Only some compounds are listed: those with a hit (about 19% of all), similar ones and a draw of the others.
TDP1 cell noCPT – qHTS for Inhibitors of human tyrosyl-DNA phosphodiesterase 1 (TDP1): qHTS in cells in absence of CPT. DT40 Tdp1-/- hTDP1 cells, no CPT, ATP luminescence, 48 h. Potency, µM (series often up to 46.2 µM), for the others: top-dose activity change, negative = growth inhibition, most hits filed as inhibitors. 15% of 420,000 active. AID 686978, 2013; note: potency is the fitted concentration of half-maximal effect; nearly all actives have a fitted effect of over 55% in size
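Readout: luminescence from CellTiter-Glo after 30 min in the dark at RT. Cells: DT40 Tdp1-/- with stable hTDP1, 400/well. Exposure: compounds alone, ≥48 hr, 37 °C.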
DT40 TDP1 CPT – DT40-hTDP1 cell growth loss with CPT | chicken DT40 Tdp1-/-;hTDP1 cells + 20 nM CPT, ATP luminescence, 48 h | Potency, µM (doses to about 46.2 µM), without a hit: at the top dose activity change, negative = growth inhibition, most hits filed as inhibitors | 12% of 420,000 active | AID 686979; note: potency is the fitted concentration of half-maximal effect; nearly all actives have a fitted effect of over 55% in size
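Chicken DT40 Tdp1-/- cells stably complemented with human TDP1 were seeded at 400 cells/well in medium containing 20 nM camptothecin, exposed to pin-transferred compounds, and grown at 37 °C for at least 48 hr. Viability was read as ATP luminescence.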
HT1080 IDH1KD tx – kills HT-1080 cells with IDH1 knockdown; AID 686971; 2% of 360,000 active; Potency, µM (top dose mostly 46.1 µM), inactives show at the highest dose activity, negative = toxicity, hits mostly cytotoxic; HT-1080 IDH1 knockdown viability, ATP luminescence, 48 h;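 note: potency is the fitted concentration of half-maximal effect; 0% = DMSO wells and -100% = cell-free medium wells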
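HT-1080-IDH1KD cells (IDH1 knocked down), 750/well in RPMI with 5% FBS, treated with compound 48 h at 37 degrees C. Viability by CellTiter-Glo luminescence, normalised to DMSO and no-cell wells; concentration-response curves classed.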
uPA generation – blocks generation of uPA at the cell surface | 0.31% of 330,000 active | Potency, µM (top dose mostly 38.3 µM), inactives show at the top dose activity change, negative = inhibition, usual class: inhibitors | cell surface uPA generation assay, qHTS; active = well fitted inhibition curve with a large enough effect; inconclusive = small, poorly fitted or top-dose-only effect; inactive = no such curve, though single readings can be large or run the other way; tested in mouse RAW 264.7 cells; note: potency is the fitted concentration of half-maximal effect; nearly all actives have a fitted effect of over 55% in size
IL-1B inflam inh – blocks inflammasome-driven IL-1 beta release; THP-1 LPS/ATP IL-1B secretion, AlphaLISA, 16 h; active compounds read low; 4.7% of 360,000 active; activity change, % at 57.5 µM; AID 743279; in the data active = activity change below about -50%; inconclusive = mostly about -30% to -49%
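THP-1 cells pretreated 1 hr with compounds (up to 57.5 uM final), then stimulated with LPS (250 ng/mL final) plus ATP (1.25 mM final); secreted IL-1B measured by AlphaLISA after 16 hr, decreased signal indicating inhibition.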
HT1080NT lethal – kills 2HG-producing HT-1080-NT fibrosarcoma cells; HT-1080-NT fibrosarcoma viability, CellTiter-Glo ATP luminescence, 48 h; Potency, µM (doses to about 46.1 µM), for inactives: at the top dose activity, negative = less viability, usual class: cytotoxic; 1.6% of 360,000 active;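 note: NT is the 2HG producing partner of a matched IDH1 knockdown line; potency is the fitted concentration of half-maximal effect; 0% = DMSO-treated cells and -100% = media-only wells without cells; nearly all actives have a fitted effect of over 55% in size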
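A 48-hour cytotoxicity screen used HT-1080-NT cells plated 2 hours before compound delivery. ATP-based CellTiter-Glo luminescence measured viability, normalized to DMSO and no-cell controls.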
Starred values were filed as active, the others as inactive; i = inactive; ? = inconclusive; nt = no result shown; [ ] = remark or other dose. Unless noted, calls come from the whole dose curve; as a rule, active = well fitted curve in the direction sought with a large enough effect; inconclusive = small, poorly fitted or top-dose-only effect, or another doubt; inactive = no such curve, though single readings can be large; an effect the other way counts as inactive or inconclusive. Unless noted, % is set by controls: 0 for no effect and ±100 for the full control effect.

SMILES	TDP1 cell noCPT	DT40 TDP1 CPT	HT1080 IDH1KD tx	uPA generation	IL-1B inflam inh	HT1080NT lethal
FC(F)(F)C1=NNC(c2ccc3ccccc3c2)=NN1	?	-19%	-12%	nt	19	-9%
Cc1cc(CNC(=O)COc2ccc(F)cc2F)c2ccccc2n1	?	?	-10%	-3%	-16	-26%
COc1ccc(-c2cc(=O)oc3cc(OCC(=O)NCc4ccccn4)ccc23)cc1	23µM*	?	3%	11%	-24	17%
CN(C)c1ccc(C(=O)N2CCN(c3cc(C(F)(F)F)nc4ccccc34)CC2)cc1	?	?	-15%	4%	-55*	-7%
COc1ccc(NC(=O)Cn2ncc(Cl)c(Cl)c2=O)cc1S(=O)(=O)N1CCOCC1	10µM*	12µM*	21µM*	-9%	-54*	-21%
CCc1ccc2occ(CC(=O)Nc3nnc(C)s3)c2c1	-24%	-6%	nt	nt	nt	nt
COc1ccc(SC2=C[C@@]3(O)CC[C@@H](O)[C@@](Sc4ccc(OC)cc4)(C2=O)[C@H]3O)cc1	16µM*	23µM*	-18%	nt	45	-13%
COc1ccc(CCNC(=O)Nc2cc(F)c(F)cc2Cl)cc1OC	8.2µM*	23µM*	-1%	7%	17	-13%
CCOC(=O)C1CCC(CN(Cc2ccc(Cl)cc2)S(=O)(=O)c2cc(Cl)cc(Cl)c2)CC1 (centres undefined)	10µM*	21µM*	nt	nt	nt	nt
COc1ccc(C2C(=O)N(C3CCCCC3)CC(=O)N2CCc2ccccc2)cc1OC (centres undefined)	-28%	?	-29%	nt	-12	1%
CCc1ccc(O)c(C(=O)c2cnc3cc(-c4ccc(C)cc4)nn3c2)c1	-5%	?	nt	nt	nt	nt
c1ccc(-c2nc3nc4ccccc4nc3n2Cc2ccco2)cc1	22µM*	?	1%	-2%	-7	-3%
COc1cc(OC)cc(-c2c(-c3cccs3)c3cc(-c4ccn[nH]4)ccc3n2C)c1	16µM*	?	?	3%	61	?
O=C(Nc1cccc(Cl)c1Cl)c1snnc1-c1ccccc1	?	-21%	1%[9.24 µM]	0%	4	-4%
Cc1noc(NC(=O)c2cccc(Cl)c2Cl)c1C#N	?	?	-16%	6%	19	-6%
CC(=O)N1CCC(C(=O)Nc2cc(S(=O)(=O)N3CCCCC3)ccc2C)CC1	-16%	0%	-27%	nt	-16	-2%
CCCn1c(N)c(N(CCOC)C(=O)c2ccc(S(=O)(=O)N3CCOCC3)cc2)c(=O)[nH]c1=O	14%	-1%	14%	0%	4	1%
CC1CCCCN1Cc1nc2c(c(=O)n(C)c(=O)n2C)n1Cc1c(F)cccc1Cl (centres undefined)	10µM*	7.3µM*	13%	-8%	-3	19%
Cc1sc2ncn(CCn3cnc4sc(C)c(C)c4c3=O)c(=O)c2c1C	21µM*	?	0%	10%	-5	-1%
O=C1C(Sc2ccccc2)=C[C@@]2(O)CC[C@@H](O)[C@]1(Sc1ccccc1)[C@H]2O	5.8µM*	5.2µM*	?	nt	-80*	?
COc1ccc(/C=C/C(=O)Nc2ccc3nc(N4CCCCC4)cc(C)c3c2)cc1OC	2.6µM*	2.9µM*	nt	nt	nt	nt
Cc1ccc(NS(=O)(=O)c2c(C)[nH]c(C)c2C(=O)N2CCCC2)cc1Cl	?	?	-8%	-2%	?	-4%
O=C(Cn1ncc(Cl)c(Cl)c1=O)Nc1ccc2c(c1)OCO2	3.3µM*	7.3µM*	18µM*	?	-99*	?
O=C(c1ccco1)N1CCC2(CC1)CCN(c1ccccn1)CC2	?	-14%	nt	nt	nt	nt
C[C@H](CO)N1C[C@H](C)[C@@H](CN(C)S(=O)(=O)c2ccc(F)cc2)Oc2ccc(NS(=O)(=O)c3ccc(F)cc3)cc2C1=O	-25%	-11%	0%	?	-7	9%
SMILES	TDP1 cell noCPT	DT40 TDP1 CPT	HT1080 IDH1KD tx	uPA generation	IL-1B inflam inh	HT1080NT lethal
Cc1ccccc1NC(=S)Nc1ccc(Br)cc1	-11%	-14%	-6%	0%	-2	-22%
Cc1cc(CNC(=O)COc2cc(F)ccc2[N+](=O)[O-])c2ccccc2n1	12µM*	12µM*	-3%	-5%	-18	-28%
CSCCC(NS(=O)(=O)c1c(Cl)cccc1Cl)C(=O)O (centres undefined)	10%	10%	20%	3%	27	3%
CCN1CCC(C(=O)NC(c2ccc(F)cc2)c2ncccc2C)CC1 (centres undefined)	-7%	-30%	2%	nt	-2	4%
CN1CCN(Cc2nc3ccccc3c(=O)n2Cc2nc(-c3ccccc3F)cs2)CC1	10µM*	16µM*	-24%	1%	?	-13%
Cc1c(CCOC(=O)C23CC4(C)CC(C)(CC(C)(C4)C2)C3)sc[n+]1CC(=O)c1ccccc1	?	?	?	-2%	-192*	?
O=C(c1ccncc1)N1CCC[C@@]2(CCN(Cc3cc(C(F)(F)F)cc(C(F)(F)F)c3)C2)C1	?	-24%	nt	nt	nt	nt
COCCn1c(SCC(=O)Nc2cccnc2Cl)nc2cc(Cl)ccc2c1=O	-21%	6%	-2%	14%	-11	-6%
CN(Cc1cn(Cc2ccc(Cl)cc2)nn1)C1CN(Cc2cn(Cc3ccc(Cl)cc3)nn2)S(=O)(=O)C1 (centres undefined)	13µM*	18µM*	-6%	nt	?	-17%
CC(=O)c1ccc(N2CCN(C(=O)CCCCn3c(=O)[nH]c4ccsc4c3=O)CC2)cc1	23µM*	13µM*	nt	nt	nt	nt
CCCC[P+](CCCC)(CCCC)Cc1ccc(NC(=O)[C@@H](Cc2ccc3ccccc3c2)NC(=NC2CCCCC2)NC2CCCCC2)cc1	17µM*	13µM*	nt	nt	nt	nt
COCCN(Cc1ccccc1)C(=O)c1cccc(S(=O)(=O)N2CCCc3ccccc32)c1	9.2µM*	13µM*	-28%	-29%	25	-20%
CS(=O)(=O)c1ccc(Cl)c(NC(=O)COC(=O)CCCN2C(=O)c3cccc4cccc(c34)C2=O)c1	-29%	5%	9%	1%	6	5%
CNc1cnc(-c2cccc(C(=O)N3CCOCC3)c2)cn1	-5%	4%	15%	nt	11	0%
Cc1ccc2nc(-c3cccnc3)c(Nc3ccccc3C)n2c1	?	16µM*	1%	4%	-52*	1%
C[C@H](CO)N1C[C@H](C)[C@@H](CN(C)C(=O)Nc2ccc(F)cc2)Oc2cc(Br)ccc2S1(=O)=O	?	?	-2%	nt	-2	-5%
